# Data reported in PubChem BioAssay AID624170 (National Center for Advancing Translational Sciences (NCATS), 2012).
# The campaign covered roughly 410,000 compounds. About 850 (0.21%) were called active. Not shown: some 2% with an inconclusive outcome. Only a selection was taken, and actives are over-represented in it overall. Unmarked numbers belong to inactive results. Calls come from the whole dose curve; as a rule, active = well fitted inhibition curve with a large enough effect; inconclusive = small, poorly fitted or top-dose-only effect, or another doubt; inactive = no such curve, though single readings can be large or run the other way.
# Molecular target: Glutaminase kidney isoform, mitochondrial (Homo sapiens) (UniProt O94925)
# Sequence (O94925 whole entry, looked up, canonical isoform): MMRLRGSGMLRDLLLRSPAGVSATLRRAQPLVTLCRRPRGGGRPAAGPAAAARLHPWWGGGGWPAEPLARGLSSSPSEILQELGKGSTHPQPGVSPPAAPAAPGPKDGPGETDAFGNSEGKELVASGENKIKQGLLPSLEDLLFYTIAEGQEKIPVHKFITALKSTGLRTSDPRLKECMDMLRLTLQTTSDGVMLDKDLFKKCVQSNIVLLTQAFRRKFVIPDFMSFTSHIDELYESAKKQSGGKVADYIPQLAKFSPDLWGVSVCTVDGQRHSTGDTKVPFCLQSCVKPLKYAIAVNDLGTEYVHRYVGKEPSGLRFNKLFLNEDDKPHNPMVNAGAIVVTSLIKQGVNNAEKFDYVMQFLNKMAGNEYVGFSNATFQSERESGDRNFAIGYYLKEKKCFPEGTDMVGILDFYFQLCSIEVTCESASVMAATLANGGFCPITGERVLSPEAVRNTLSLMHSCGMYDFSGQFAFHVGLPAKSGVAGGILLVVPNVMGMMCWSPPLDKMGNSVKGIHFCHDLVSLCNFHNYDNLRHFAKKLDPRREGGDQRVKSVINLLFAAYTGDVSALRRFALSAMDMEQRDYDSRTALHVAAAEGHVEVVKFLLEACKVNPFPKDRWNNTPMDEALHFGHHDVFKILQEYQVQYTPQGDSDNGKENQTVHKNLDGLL
# Experiment: qHTS for Inhibitors of Glutaminase (GLS)
# Settings: GLS enzymatic activity, qHTS titration; series mostly up to 45.5 µM; activity change, negative = inhibition: at the top concentration
# From the text: Glutaminase (GLS) catalyzes the hydrolysis of glutamine into glutamate and ammonia. It plays a critical role in glutaminolysis, which is an important energy source for proliferating cells. It was shown that c-Myc, an oncogenic transcription factor known to regulate microRNAs and to stimulate cell proliferation, increases glutamine metabolism by stimulating the expression of GLS via direct suppression of miR23a and miR23b.
# GLS is also thought to play a pathogenic role on HAD using a human HIV-1 infected macrophage system. […] GLS inhibition limits glutamate release and provides neuroprotection against HIV-1 infected macrophages.
# The overall goal of this project is to identify small molecule inhibitors of GLS through quantitative high throughput screening (qHTS) of the MLSMR. A validated potent and selective inhibitor can be used as a tool molecule to further study the pharmacology of its target as well as explore its potential therapeutic application in cancer and inflammatory neurological disorders, such as HIV1-associated dementia (HAD) and multiple sclerosis.
# NIH Chemical Genomics Center [NCGC]
# NIH Molecular Libraries Probe Centers Network [MLPCN]
# Assay Submitter (PI): Barbara S. Slusher, Johns Hopkins University
# Three 3 uL of hKGA is dispensed into black well 1536-well plates in 45 mM KH2PO4 (pH 8.2), 0.02% Tween-20. Then 23 nL of compounds are added through pin tool transfer. To this, 1 uL of 1mM L-Glutamine and 1 uL of a solution of L-Glutamateoxidase, HRP, Amplex red are added. Plate is centrifuged for 25 sec before an initial fluorescence read is obtained on the ViewLux, after 30 min of RT incubation, the final read is taken on the ViewLux.
# % is set by controls: 0 for no effect and ±100 for the full control effect; potency is the fitted concentration of half-maximal effect.
SMILES,"activity change, negative = inhibition",Potency
COc1cc2c(cc1OC)CC(=O)N(CCCN(C)C[C@H]1Cc3cc(OC)c(OC)cc31)CC2,33.9%,
C=C1C(=CC=C2CCC[C@@]3(C)[C@@H]2CC[C@H]3[C@H](C)CCCC(C)C)C[C@@H](O)C[C@@H]1O,-7.16%,
COc1cc(Cl)c(C)cc1NC(=O)CCc1nc2cccnc2n1Cc1cccs1,0.67%,
CC(=O)O[C@]1(C(C)=O)CC[C@@H]2[C@@H]3C=C(C)C4=CC(=O)CC[C@@]4(C)[C@H]3CC[C@]21C,0.635% [at 20 µM],
Cc1cc(C)c2nc(SCC(=O)N(C)C3CCS(=O)(=O)C3)cc(C)c2c1 (configuration not stated),-2.3%,
CNC(=O)CN1C(=O)c2cccnc2Sc2ccccc21,6.23%,
CN1CC(O)c2cc(N=NC(N)=O)c(O)cc21 (configuration not stated),4.71%,
CCC(=O)Nc1cccc(C2=NOC3(C2)C[C@@H](C(N)=O)N(C(=O)c2cc([N+](=O)[O-])cc([N+](=O)[O-])c2C)C3)c1 (some centres not stated),-2.13%,
CC(C)OCCCNc1nc2c(c(=O)n(Cc3ccccc3F)c(=O)n2C)n1C,,12.6 µM (active)
Cc1ccc(-c2ncc(Cl)cc2-c2ccc(S(C)(=O)=O)cc2)cn1,5.57%,
NNc1nnc(Cc2ccncc2)c2ccccc12,-2.67%,
Cc1nc(N2CCOCC2)c2c(C(=O)NCc3cccc(Cl)c3)c(C)oc2n1,0.0319%,
O=C(Nc1ccccc1Cl)N1CCC(CN2CCCC2)CC1,3.88%,
O=C(/C=C/c1cccc(F)c1)NC1CC1,4.05%,
O=C(Nc1cccc(C(F)(F)F)c1)c1cc(Br)cc(Br)c1O,5.07%,
Cc1cccc(C(=O)Nc2ccc(-c3nc4ccccc4s3)c(C)c2)c1,7.67%,
CN(C(=O)COC(=O)c1cc(-c2ccco2)nc2ccccc12)C1CCS(=O)(=O)C1 (configuration not stated),,10 µM (active)
COCCn1c(Cc2cccn2C)nnc1SCC(=O)Nc1nccs1,-12.2%,
COc1ccc(/C(O)=C2/C(=O)C(=O)N(CCCN(C)C)C2c2ccccc2)cc1OC (configuration not stated),-4.13%,
COc1ccc(S(=O)(=O)NCc2cccn2Cc2cccc(C)c2)cc1Cl,-10.6%,
CCC(C)C1OC2(C=CC1C)CC1CC(C/C=C(/C)C(OC3CC(OC)C(OC4CC(OC)C(NC(C)=O)C(C)O4)C(C)O3)C(C)/C=C\C=C3\COC4C(O)C(C)=CC(C(=O)O1)C34O)O2 (configuration not stated),-26.7%,

SMILES,"activity change, negative = inhibition",Potency
CCc1ccc(NC(=O)CN2C(=O)CCSc3ccc(S(=O)(=O)N4CCCC4)cc32)cc1,-1.16%,
Cc1cn([C@H]2CC(F)[C@@H](CO)O2)c(=O)[nH]c1=O (some centres not stated),1.43%,
COc1ccc(OC)c(NC(=O)Cn2c(=O)n(Cc3ccccc3)c(=O)c3ccccc32)c1,-4.18%,
Cc1ccc(-n2c(SCC(=O)NCCC3=CCCCC3)nc3n[nH]c(C)c3c2=N)cc1Cl,-5.74%,
CO/N=C(\C(=O)N[C@@H]1C(=O)N2C(C(=O)O)=C(Cn3nnc(C)n3)CS[C@H]12)c1csc(N)n1,1.07%,
COc1cc([C@H](Cc2ccccc2)NC(C)=O)oc(=O)c1,,17.8 µM (active)
COc1cc2c(cc1OC)[C@@H](Cc1cc(OC)c(OC)c(OC)c1)[N+](C)(CCCOC(=O)CC/C=C/CCC(=O)OCCC[N+]1(C)CCc3cc(OC)c(OC)cc3[C@H]1Cc1cc(OC)c(OC)c(OC)c1)CC2 (some centres not stated),0.105%,
CCOC(=O)Cc1cccc(-c2cc(CCCCCCc3ccc(O[C@H]4O[C@H](COC(C)=O)[C@@H](OC(C)=O)[C@H](OC(C)=O)[C@@H]4OC(C)=O)c(-c4cccc(CC(=O)OCC)c4)c3)ccc2O[C@H]2O[C@H](COC(C)=O)[C@@H](OC(C)=O)[C@H](OC(C)=O)[C@@H]2OC(C)=O)c1,3.57%,
COc1ccc2c(c1)c(=O)c(S(=O)(=O)c1ccc(F)cc1)cn2CC(=O)Nc1ccc(C)cc1C,4.91%,
C[C@]12CC[C@@H]3c4ccc(O)cc4C[C@@H](CCCCCCCCCS(=O)CCCC(F)(F)C(F)(F)F)C3[C@@H]1CC[C@@H]2O (some centres not stated),1.78%,
CCOc1ccc(-n2c(C)nc3c(cnn3-c3ccc(C)cc3)c2=O)cc1,-4.38%,
C=C1c2c(Cl)ccc(O)c2C(O)=C2C(=O)[C@]3(O)C(O)=C(C(N)=O)C(=O)[C@@H](N(C)C)[C@@H]3[C@@H](O)C12 (some centres not stated),,10 µM (active)
Cc1nnc(C(=O)NC(C)(C)c2nc(C(=O)NCc3ccc(F)cc3)c(O)c(=O)n2C)o1,5.68%,
NC(=O)[C@H]1CC2(CC(c3cccc(NC(=O)[C@H]4CCC(=O)N4)c3)=NO2)CN1C(=O)c1ccccc1C(=O)c1ccccc1 (some centres not stated),7.06%,
Cc1c(CCC(=O)O)c(=O)oc2cc3occ(-c4ccccc4)c3cc12,,11.2 µM (active)
COc1ccc(-n2c(O)c(C=NCC(c3ccco3)N3CCCC3)c3ccccc3c2=O)cc1OC (configuration not stated),-0.259%,
COc1ccccc1Cn1c(=S)[nH]c2cc(C(=O)N3CCN(C)CC3)ccc2c1=O,,12.6 µM (active)
Cc1cccc(C(C)C)c1NC(=O)C(NS(=O)(=O)c1cccc2nsnc12)c1ccccc1 (configuration not stated),-0.851%,
CCOc1cccc(/C=N/N2C(=O)CSC2=S)c1O,,10 µM (active)
O=C(Nc1ccccc1Cl)N1CCC(CN2CCCCC2)CC1,-5.88%,
CC(=O)c1ccc(NC(=O)COc2ccccc2-c2nc(-c3ccccc3)no2)cc1,1.67%,
